This is a sample that favours compounds with a hit; in the whole collection about 6% have one here.
D1 agonist: activates the human D1 dopamine receptor. HEK293 T-REx D1 cells, calcium flux, agonist mode. activation, % at 2 µM. 1% of 360,000 active; in the data active = activation above about 30%
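Tetracycline-induced HEK293 TREx D1 cells, force-coupled to calcium signalling, were dye-loaded with a no-wash calcium kit. Compound was pin-added after a 10 s baseline. Fluorescence was read kinetically at 1 cycle/s for 180 s, with calcium rises flagged as agonism.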
D3 antag: D3 dopamine receptor (human) antagonism | D3R cells, DiscoveRx beta-arrestin luminescence, antagonist mode; active compounds read low | max response, negative = inhibition, % | 2.5% of 360,000 active | AID 652054; in the data active = max response below about -50%; inconclusive = no clear call, values can overlap the other calls
Target sequence (P35462 whole entry, looked up): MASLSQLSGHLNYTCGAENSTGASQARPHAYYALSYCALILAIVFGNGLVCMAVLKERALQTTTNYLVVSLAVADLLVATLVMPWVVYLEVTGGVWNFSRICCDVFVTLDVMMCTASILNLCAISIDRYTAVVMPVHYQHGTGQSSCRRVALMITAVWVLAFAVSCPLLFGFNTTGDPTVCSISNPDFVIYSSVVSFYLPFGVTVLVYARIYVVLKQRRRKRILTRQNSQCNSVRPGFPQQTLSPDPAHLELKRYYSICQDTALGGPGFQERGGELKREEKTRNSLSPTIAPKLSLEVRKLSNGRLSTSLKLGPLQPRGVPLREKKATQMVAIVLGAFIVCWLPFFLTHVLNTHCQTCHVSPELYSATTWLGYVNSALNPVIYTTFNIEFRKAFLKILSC
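Cells plated overnight at 1500 cells/well, then exposed to library compounds with dopamine controls for 90 minutes at 37 degrees C. DiscoveRx reagent added for 30–60 minutes at room temperature; luminescence read, quantitative HTS format.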
D1 antagonist: antagonists of human D1 dopamine receptor | HEK293 TREx D1 cells, calcium flux, dopamine EC80; active compounds read low | AID 504652 | activity change, negative = inhibition, % at 10 µM | 3.2% of 360,000 active | P21728; in the data active = activity change below about -30%
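After overnight tetracycline induction at 30 C, force-coupled D1 HEK293 cells took up a no-wash calcium dye at room temperature. Compounds were added and monitored 180 s, and the response to EC80 dopamine was then recorded.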
D3 ag: D3 dopamine receptor (human) agonism | D3R DiscoveRx beta-arrestin cells, luminescence, 90 min | max activation, % | 0.58% of 410,000 active; in the data active = max activation above about 30%
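Agonist mode: compounds and dopamine controls were applied to plated cells for 90 min at 37 degrees C after an overnight attachment at 1500 cells/well. Luminescent read-out followed 30 - 60 minutes at room temperature with DiscoveRx detection reagent.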
D1 PAM: human D1 dopamine receptor positive modulation; P21728; HEK293 TREx D1 cells, calcium flux, dopamine EC20 potentiation; potentiation, % at 10 µM; 0.036% of 360,000 active; AID 504651; in the data active = potentiation above about 30%
Each line names hits and unclear results; the compound was inactive in the other large screens; ! = not active in a repeat.

COc1ccc(NC(=O)Cc2csc(COc3cccc(C)c3)n2)cc1OC	none (no result: D3 antag)
CCCS(=O)(=O)c1ncc(Cl)c(C(=O)N(Cc2ccccc2)Cc2ccco2)n1	D1 antagonist -43 (no result: D3 antag)
COc1ccccc1CNC(=O)c1cccn1-c1nnc(N2CCCC2)s1	none (no result: D3 antag)
CC(=O)Nc1cc(C(=O)N2CCOCC2)ccc1S(=O)(=O)c1ccc(C)cc1	D1 antagonist -31
CC(=NCCc1c(C)[nH]c2ccc(OCc3ccccc3)cc12)C1=C(O)CC(c2ccccc2)CC1=O (centres undefined)	D1 antagonist -31
CCOC(=O)c1c(C)[nH]c(C)c1S(=O)(=O)NCC(=O)Nc1ccc(CC)cc1	D1 antagonist -35 (no result: D3 antag)
O=C(O)c1ccc(S(=O)(=O)NN=Cc2c[nH]c3ccccc23)cc1	none (no result: D1 agonist, D1 antagonist, D1 PAM)
O=C(NCCc1ccccc1)c1ccc2c(c1)N(Cc1ccccc1)C(=O)c1ccccc1S2=O (centres undefined)	none (no result: D3 antag)
OC(c1ccccc1)c1nc(-c2cccc(F)c2)cs1 (centres undefined)	D3 antag -55 (no result: D1 agonist, D1 antagonist, D1 PAM)
O=[N+]([O-])c1ccc(/C=N/Nc2nc(N3CCCC3)nc(N3CCCC3)n2)o1	none
CC(C)c1c(C(=O)N/N=C/c2cccc(OCc3ccccc3)c2)nnn1-c1nonc1N	D3 ag 40
COc1ccc(C)cc1NC(=O)C(NS(=O)(=O)c1cccs1)c1ccccc1 (centres undefined)	D1 antagonist -35 (no result: D3 antag)
Cc1nn(-c2ccccc2)c(C)c1/C=C/C(=O)OCC(=O)Nc1ccc(S(N)(=O)=O)cc1	D1 antagonist -32.3 (no result: D1 PAM)
CC(NCC(O)COc1ccc2ccccc2c1)c1ccccc1 (centres undefined)	D1 agonist 42
CCCCc1n[nH]c2c1/C(=N/O)CC(C)(C)C2	none
O=C(NCCN1CCN(c2ccccc2)CC1)Nc1ccccc1Cl	D3 antag -83.0
O=c1c2sc3ccccc3c2n(Cc2cccc(Cl)c2)c(=O)n1Cc1ccc(F)cc1	none (no result: D3 antag)
CC(C)Cn1c(CN2CCN(c3cccc(Cl)c3)CC2)nc2c1c(=O)[nH]c(=O)n2C	none (no result: D3 antag)
COc1cccc(NC(=O)Cn2nc(-c3ccncc3)ccc2=O)c1	D1 antagonist -44 (no result: D3 antag)
O=C(Cn1nnc2ccccc2c1=O)NC1CCCCC1	D1 antagonist -43
CCOc1cccc(C(=O)NC(c2ccccc2)C(C)C)c1 (centres undefined)	none
COc1ccccc1N1CCN(C(=O)C2CCCN(S(=O)(=O)c3ccc4c(c3)oc(=O)n4C)C2)CC1 (centres undefined)	none
O=C(NC1CC2CCCC(C1)N2C(=O)Nc1ccc(F)cc1)c1ccccc1 (centres undefined)	none
Cc1cc(C)c(C)c(OCCOCCNCc2ccccc2)c1	D1 agonist 33
CC1=C(C(=O)Nc2ccc(C)cc2C)C(c2ccc(O)cc2)n2nnnc2N1 (centres undefined)	none (no result: D3 antag)
CCOC(=O)c1cc(-c2ccc(F)cc2)n(CCC(=O)Nc2ccccc2OC)c1C	none (no result: D3 antag)
NC(N)=NCCCC(NC(=O)c1ccccc1)C(=O)Nc1ccc([N+](=O)[O-])cc1 (centres undefined)	D3 antag -94
CSc1ccc(CCNC(=O)CCCn2c(=O)c3cccn3c3ccccc32)cc1	none (no result: D3 antag)
O=C1NC(CCc2ccccc2)C(=O)N1CCOc1ccccc1 (centres undefined)	none
CC(C)c1ccc(S(=O)(=O)NCc2nc3cccnc3n2Cc2ccc(F)cc2)cc1	none (no result: D3 antag)
Cc1cc(NC(=O)c2cc(-c3cccs3)on2)no1	D1 antagonist -42
COc1ccc(C(=O)OCc2cc(=O)n3nc(C4CC4)sc3n2)cc1OC	none (no result: D3 antag)
C=CCNc1ncnc2c1[nH]c1ccc(C)cc12	D1 antagonist -32
COC(=O)c1ccsc1NC(=O)CCS(=O)(=O)c1ccccc1	none
COc1cc2c(cc1OC)C(COc1ccc(F)cc1)N(C(=O)c1cccc(F)c1)CC2 (centres undefined)	none (no result: D3 antag)
O=C(/C=C/c1cccs1)Nc1nc(-c2ccccc2)cs1	D1 antagonist -36
NS(=O)(=O)c1ccc(-c2ccc(/C=C3\NC(=S)NC3=O)o2)cc1	D3 ag 43.2
Cc1ccc(NC(=O)CCc2nc3cccnc3n2-c2ccccc2)cc1	none (no result: D3 antag)
CCC(C)(C)n1nnnc1C(C(C)C)N(Cc1cccnc1)Cc1ccco1 (centres undefined)	D1 antagonist -44
COc1ccc(OC)c(S(=O)(=O)NCCc2sc(-c3cccnc3)nc2C)c1	none (no result: D3 antag)
COc1ccccc1CCNC(=O)CCc1c(C)c2cc3c(C)coc3cc2oc1=O	none (no result: D3 antag)
COc1ccc(NC(=O)c2ccccn2)cc1S(=O)(=O)N1CCOCC1	D3 antag inconclusive
CC(Nc1ccccc1CO)C(=O)Nc1cccc(Cl)c1Cl (centres undefined)	D1 antagonist -61
C=C(C)C1CC=C(CN2CCN(Cc3ccccc3)CC2)CC1 (centres undefined)	D3 antag -56.5
O=c1c2oc3ccccc3c2n(Cc2ccc(Cl)cc2)c(=O)n1Cc1ccccc1	none (no result: D3 antag)
COc1ccc2oc(-c3ccc(C)c(NC(=O)c4ccc(-c5ccccc5[N+](=O)[O-])o4)c3)nc2c1	none (no result: D3 antag)
CN1Cc2c(N)cccc2C(c2ccccc2)C1 (centres undefined)	D3 antag -62.5!
COc1ccccc1/C=C/CN1CCN(Cc2ccc(F)cc2)C(CCO)C1 (centres undefined)	D3 antag -82.3
N=c1sccn1CC(=O)N1CCc2ccccc21	D3 antag -65
COC(=O)c1c(C)[nH]c(C(=O)C(C)OC(=O)C2CC(=O)N(CCc3ccccc3)C2)c1C (centres undefined)	D1 antagonist -33
Cc1nc2ccccc2c(=O)n1-c1ccc(NC(=O)c2ccccc2[N+](=O)[O-])cc1	none (no result: D3 antag, D1 antagonist)
O=C(Cc1csc(-c2ccc(Cl)cc2)n1)Nc1cccc(S(=O)(=O)NC2=NCCC2)c1	none
CCC(=O)N1CCc2cc(Br)cc(S(=O)(=O)N(CC)Cc3ccccc3)c21	none (no result: D3 antag)
Cc1ccc(NC(=O)N2CCN(C(=O)c3nsc4ccccc34)CC2)cc1C	none (no result: D3 antag)
COCCCNC(=O)c1cc2c(=O)n3cccc(C)c3nc2s1	D1 antagonist -33!, D3 ag 32!
CC1CCCN(c2nc3c(-c4ccc(Cl)cc4)nnn3c3ccccc23)C1 (centres undefined)	none (no result: D3 antag)
Cn1c(=O)c(C(=O)CCl)c(N)n(CC2CC2)c1=O	D3 ag 35
Cc1cc2c(=O)[nH]c(Cc3ccccc3)nc2s1	D1 antagonist -41
CCOC(=O)N1CCN(Cc2nc3cc(NC(=O)c4ccc(OC)cc4)ccc3n2C(C)C)CC1	D1 antagonist -39 (no result: D3 antag)
CCOC(=O)C1(CC2CC2)CCN(Cc2ccc3cccc(F)c3n2)CC1	D3 antag -96
COC(=O)c1c(C)oc(C)c1S(=O)(=O)NCC1CC1	none
